Screens from PubChem.
PAFAH2 FP inh: inhibitors of human PAFAH2; recombinant PAFAH2, FP-rhodamine activity probe, fluorescence polarization; inhibition, % at 3.39 µM; Q99487; hit rate 0.99% among 340,000;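 active means inhibition above the mean over all tested compounds plus 3 SD, cut at about 30% in these data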;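 further: inhibitors block probe labeling of enzyme so polarization drops; 0% = enzyme with DMSO and 100% = wells lacking PAFAH2 protein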
E coli Lon inh: E. coli protease La inhibition; P0A9M0; purified E. coli Lon protease, fluorescence polarization; inhibition, % at 7.94 µM; hit rate 0.42% among 360,000; in the data active means inhibition above about 13%, passing the limit was not always enough;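 further: 0% = enzyme with probe and DMSO and 100% = no enzyme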
PAFAH1B2 inh: inhibitors of human PAFAH1B2. P68402. recombinant PAFAH1B2, FP-rhodamine activity probe, fluorescence polarization. inhibition, % at 3.39 µM. hit rate 1.2% among 340,000. AID 492953;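 active means inhibition above the mean of all tested compounds plus 3 SD, cut at about 24% in these data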;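 further: 0% = enzyme with DMSO and 100% = wells lacking PAFAH1B2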
pPAFAH FP inh: pPAFAH (human) enzyme inhibition. recombinant pPAFAH, FP-rhodamine probe fluorescence polarization. inhibition, % at 3.39 µM. hit rate 1.5% among 330,000;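 active means inhibition above the mean inhibition across the screen plus 3 SD, cut at about 25% in these data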;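 further: inhibitors block binding of the rhodamine activity-based probe so polarization drops; 0% = enzyme with DMSO and 100% = wells lacking pPAFAH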
Target sequence (Q13093 whole entry, looked up): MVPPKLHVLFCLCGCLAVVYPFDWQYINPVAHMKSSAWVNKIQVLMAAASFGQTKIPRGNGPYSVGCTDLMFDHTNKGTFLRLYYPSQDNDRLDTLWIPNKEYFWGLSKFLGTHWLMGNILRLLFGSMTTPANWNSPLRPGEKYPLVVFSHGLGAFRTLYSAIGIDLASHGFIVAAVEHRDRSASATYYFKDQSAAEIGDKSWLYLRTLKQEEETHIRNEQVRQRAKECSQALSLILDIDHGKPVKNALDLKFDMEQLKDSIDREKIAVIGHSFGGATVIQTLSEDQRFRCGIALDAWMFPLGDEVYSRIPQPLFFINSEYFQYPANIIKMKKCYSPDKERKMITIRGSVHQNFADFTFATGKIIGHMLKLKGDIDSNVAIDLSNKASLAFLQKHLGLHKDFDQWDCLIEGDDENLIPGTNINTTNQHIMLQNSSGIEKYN
Rin1-Abl PPI inh: blocks binding of human Rin1 to Abl; P00519+Q13671; AID 588664; hit rate 0.4% among 360,000; TR-FRET Rin1/Abl binding, biochemical; inhibition, % at 7.35 µM; in the data active means inhibition above about 5%, passing the limit was not always enough
PAFAH1B3 inh: inhibitors of human PAFAH1B3 | inhibition, % at 3.39 µM | hit rate 0.28% among 340,000 | AID 492972 | recombinant PAFAH1B3, FP-rhodamine probe, fluorescence polarization;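 active means inhibition above the screen-wide average of all tested compounds plus 3 SD, cut at about 25% in these data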;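 further: 0% = enzyme with DMSO only and 100% = wells lacking PAFAH1B3 protein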
Active calls of the source: *. A selection: hits, their analogues and other compounds. The true share with any hit is near 3.1%.

Screening O=C1CCC(C(=O)NCc2ccccc2)N1 (stereo unspecified) returned PAFAH2 FP inh 11, E coli Lon inh 5, PAFAH1B2 inh 1, pPAFAH FP inh -2, Rin1-Abl PPI inh -2 and PAFAH1B3 inh 3.
Cc1c(NC(=O)/C(C#N)=C/c2ccc(-c3ccccc3Cl)o2)c(=O)n(-c2ccccc2)n1C was read as PAFAH2 FP inh 2, E coli Lon inh -2, PAFAH1B2 inh -1, pPAFAH FP inh 27*, Rin1-Abl PPI inh -1 and PAFAH1B3 inh 8.
`O=C1OCCC1Sc1nc2ccccc2n1-c1ccccc1` (stereo unspecified) gave PAFAH2 FP inh 9, E coli Lon inh -5, PAFAH1B2 inh 3, pPAFAH FP inh 21, Rin1-Abl PPI inh 1 and PAFAH1B3 inh 3.
`N#Cc1c(Nc2ccccc2)c(/C=N/NCCO)c[nH]c1=O` gave PAFAH2 FP inh 1, E coli Lon inh -9, PAFAH1B2 inh -5, pPAFAH FP inh 26*, Rin1-Abl PPI inh -19 and PAFAH1B3 inh 0.
`CS(=O)(=O)c1ccc(C(=O)OCC(=O)Nc2cccc(S(=O)(=O)N3CCCC3)c2)cc1` gave PAFAH2 FP inh -2, E coli Lon inh -11, PAFAH1B2 inh -1, pPAFAH FP inh -2, Rin1-Abl PPI inh 0 and PAFAH1B3 inh 3.
Screening CS(=O)(=O)N(CC(=O)NCCSc1ccc(Cl)cc1)c1ccc2c(c1)OCO2 returned PAFAH2 FP inh 8, E coli Lon inh 0, PAFAH1B2 inh 25*, pPAFAH FP inh 0, Rin1-Abl PPI inh 5 and PAFAH1B3 inh 2.
OC(c1ccccc1)(c1nc(-c2ccc(Cl)cc2)cs1)C(F)(F)F (stereo unspecified) was read as E coli Lon inh 5 and Rin1-Abl PPI inh -1.
Screening O=C(/C=C/c1ccco1)OCc1nnc(-c2ccc(Cl)cc2)o1 returned PAFAH2 FP inh 67*, E coli Lon inh -1, PAFAH1B2 inh 1, pPAFAH FP inh 28*, Rin1-Abl PPI inh -4 and PAFAH1B3 inh 8.
Screening Cc1ccc(S(=O)(=O)N2CCCCC2)cc1C(=O)OCC(=O)N1c2ccccc2NC(=O)C1(C)C returned PAFAH2 FP inh 8, E coli Lon inh -4, PAFAH1B2 inh 34*, pPAFAH FP inh 7, Rin1-Abl PPI inh -3 and PAFAH1B3 inh 6.
`CC(C)(C)c1ccc(-n2ncc3c2CCCC3NC(=O)CCn2cncn2)cc1` (stereo unspecified) gave PAFAH2 FP inh 3, E coli Lon inh -23, PAFAH1B2 inh 1, pPAFAH FP inh 33*, Rin1-Abl PPI inh 6 and PAFAH1B3 inh 6.
Screening CC(C)CN1CCN(Cc2cn(C)c3ccccc23)CC1CCO (stereo unspecified) returned PAFAH2 FP inh -8, E coli Lon inh -18, PAFAH1B2 inh 9, pPAFAH FP inh 4, Rin1-Abl PPI inh -3 and PAFAH1B3 inh 9.
COC(=O)c1ccc(/C=N\N2CCN(Cc3ccc(C)cc3)CC2)cc1 was read as PAFAH2 FP inh 6, E coli Lon inh 142*, PAFAH1B2 inh 1, pPAFAH FP inh 2, Rin1-Abl PPI inh 1 and PAFAH1B3 inh -2.
CCN(Cc1ccncc1)Cc1ccc(Br)cc1 was read as PAFAH2 FP inh 0, E coli Lon inh -6, PAFAH1B2 inh 11, pPAFAH FP inh 4, Rin1-Abl PPI inh 6 and PAFAH1B3 inh 7.
For Cc1ccc(NC(=O)C2CCN(S(=O)(=O)c3ccc(C(C)(C)C)cc3)CC2)cc1S(=O)(=O)N1CCOCC1 the results were PAFAH2 FP inh -21, E coli Lon inh 1, PAFAH1B2 inh -7, Rin1-Abl PPI inh 1 and PAFAH1B3 inh -4.
Screening O=C(O)c1ccccc1N=Nc1c(O)[nH]c2ccc([N+](=O)[O-])cc12 returned PAFAH2 FP inh 37*, E coli Lon inh 2, PAFAH1B2 inh 9, pPAFAH FP inh 21, Rin1-Abl PPI inh 4 and PAFAH1B3 inh 18.
CCOc1ccc(NC(=O)COn2nnc3ccc(S(=O)(=O)N4CCOCC4)cc32)cc1 was read as PAFAH2 FP inh 5, E coli Lon inh 6, PAFAH1B2 inh -5, pPAFAH FP inh 6, Rin1-Abl PPI inh 2 and PAFAH1B3 inh 7.
Screening O=C(Nc1ccccc1-c1ccccc1)c1ccccc1 returned PAFAH2 FP inh 3, E coli Lon inh 7, PAFAH1B2 inh 1, pPAFAH FP inh -2, Rin1-Abl PPI inh -1 and PAFAH1B3 inh 5.
